From PubChem
CYP2C19 activ = increases human CYP2C19 enzyme activity | recombinant CYP2C19, luciferin-H EGE luminescence; hits give high values; 0 = fully inhibited enzyme, 1 = untreated enzyme | P33261 | 96,000 tested, under 10 active | AID 1025 | activation factor at 5 µM;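 active = activation factor of at least 2 at 5 µM in the primary screen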;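 note: 0 = wells with 2.5 mM tranylcypromine and 1 = vehicle-only wells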
Target sequence (P33261 whole entry, looked up): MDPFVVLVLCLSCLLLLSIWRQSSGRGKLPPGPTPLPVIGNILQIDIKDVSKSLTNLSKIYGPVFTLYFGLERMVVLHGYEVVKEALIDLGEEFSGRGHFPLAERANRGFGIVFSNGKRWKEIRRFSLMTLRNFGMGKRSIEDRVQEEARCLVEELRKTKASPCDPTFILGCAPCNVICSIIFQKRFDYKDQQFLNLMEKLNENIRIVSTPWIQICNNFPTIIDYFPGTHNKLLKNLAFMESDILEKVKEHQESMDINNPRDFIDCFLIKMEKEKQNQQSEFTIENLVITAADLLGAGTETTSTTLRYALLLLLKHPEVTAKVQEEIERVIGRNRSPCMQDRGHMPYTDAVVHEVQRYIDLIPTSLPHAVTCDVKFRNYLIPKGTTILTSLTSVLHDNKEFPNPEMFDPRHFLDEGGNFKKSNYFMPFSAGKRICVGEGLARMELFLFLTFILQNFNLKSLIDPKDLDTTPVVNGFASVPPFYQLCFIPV
PLK1 PBD inh = inhibitors of human Plk1 polo box domain binding; 97,000 compounds, 0.13% hits; inhibition, %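 (tested at about 20 µM)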; Plk1 PBD phosphopeptide binding, fluorescence polarization; in the data active = inhibition above about 34%, passing the limit was not always enough
CYP2C9 inhib = inhibitors of human CYP2C9; P11712; CYP2C9 Supersomes, luciferin-H conversion, luminescence; inhibition, % at 5 µM; 96,000 compounds, 20% hits; AID 777;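 active = blocking of liver enzyme CYP2C9 beyond about 50% at 5 µM, limit read from the data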
CYP2C9 activ = CYP2C9 (human) activation | 96,000 compounds, 1.4% hits | AID 1024 | activation factor at 5 µM | recombinant CYP2C9, luciferin-H conversion, luminescence; hits give high values; factor 1 = untreated enzyme, 0 = blocked | P11712;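 active = activation factor of 2 or more for CYP2C9 at a 5 µM dose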;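 note: 0 = sulfaphenazole-blocked wells and 1 = vehicle-only wells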
CYP2C19 inhib = blocks human cytochrome P450 2C19. inhibition, % at 5 µM. AID 778. P33261. 96,000 compounds, 21% hits. CYP2C19 Supersomes, luciferin-H EGE luminescence, 30 min;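 active = CYP2C19 inhibition above a set limit at 5 µM in the primary screen, cut at about 50% in these data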;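 note: plate controls were negative control wells for no effect and 2.5 mM tranylcypromine positive control for full effect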
PLK1 inh = inhibitors of human PLK1 kinase; AID 619; 97,000 compounds, 0.53% hits; recombinant PLK1 kinase, TR-FRET peptide phosphorylation; inhibition, % at 10 µM;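 active = inhibition of 50% or more in the single-concentration screen; inactive = inhibition below 50%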;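 note: 0% = DMSO max control and 100% = H-89 dihydrochloride min control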
* = called active by the depositor; . = no result given. A selection: hits, their analogues and other compounds. The true share with any hit is near 28%.

SMILES	CYP2C19 activ	PLK1 PBD inh	CYP2C9 inhib	CYP2C9 activ	CYP2C19 inhib	PLK1 inh
CC(C)N(C(=O)CSc1nc2ccccc2n1Cc1ccc(F)cc1)C(C)C	.	-5.9	.	.	.	-1.2
CC(=O)c1cccc(NC(=O)c2ccc(N(Cc3ccc(C)cc3)S(C)(=O)=O)cc2)c1	0.1	3.7	85.4*	0.1	85.2*	-11.3
CN(C)S(=O)(=O)c1ccc(NS(=O)(=O)/C=C/c2ccccc2)cc1	0.3	13.0	90.9*	0.1	69.9*	-2.3
COc1ccc([N+](=O)[O-])cc1NC(=O)CC(C)c1ccccc1 (stereo not given)	0.3	-28.0	-48.3	1.5	72.1*	4.0
CCOc1ccc(NC(=O)Nc2cc(C)ccc2F)cc1	0.3	11.1	14.3	0.9	74.7*	-0.4
COc1ccccc1CC(=O)Nc1ccc(-c2noc(COc3ccc(Cl)c(C)c3)n2)cc1	1.1	-5.0	11.9	0.9	-9.2	-10.6
COc1ccc(NC(=O)N2CCCC2)cc1OC	0.9	-1.6	-21.8	1.2	6.0	-14.5
O=C(NCc1cccs1)C1CCCCC1	0.5	-8.8	12.2	0.9	50.6*	-11.4
CC(C)c1nnc(NC(=O)CCC(=O)Nc2ccc(F)cc2)s1	1.1	-16.3	-2.4	1	-12.4	-3.0
CS(=O)(=O)N(Cc1ccc(Cl)cc1)c1ccc(C(=O)Nc2cccnc2)cc1	0	-3.6	83.8*	0.2	95.2*	-14.8
COc1ccc(Cn2nnnc2C(c2cccs2)N2CCCCCC2)cc1 (stereo not given)	0	11.5	91.8*	0.1	99.6*	1.1
CC(=O)c1cccc(NC(=O)Nc2cccnc2)c1	.	17.7	.	.	.	-7.6
CCCCN(CC)c1nc(N)c(C#N)c(CC#N)c1C#N	0.4	7.1	85.1*	0.1	63.9*	18.8
CC(=O)Nc1ccc(S(=O)(=O)NCc2ccc(C(=O)NC(C)c3ccccc3)cc2)cc1 (stereo not given)	0.7	3.4	90.8*	0.1	26.5	-13.1
Cn1nnnc1SCC(=O)Nc1c(Cl)cccc1Cl	0.9	-25.2	15.3	0.8	9.5	-3.3
Cc1ccccc1C(=O)NC(=S)Nc1ccc(S(=O)(=O)N(C)c2ccccc2)cc1	0.1	10.2	81.9*	0.2	86.8*	-7.8
Cc1[nH]c(=O)[nH]c(=O)c1CSc1nnc([C@@H](NC(=O)OC(C)(C)C)C(C)C)o1	1	-6.4	7.3	0.9	3.7	18.0
Cn1c(CCNC(=O)c2ccc(Cl)cc2)n[nH]c1=S	1	-3.6	-5.7	1.1	-2.4	-7.8
O=C(CCn1c(=O)c2sccc2n(CC(=O)OCc2ccccc2)c1=O)NCc1ccco1	0.7	6.4	57.5*	0.4	30.1	-13.9
Cn1c(SCC(=O)N2CCCc3ccccc32)nnc1-c1c[nH]c2ccccc12	0.8	-4.9	-21.4	1.2	22.8	-7.4
O=C(NCCC1=CCCCC1)C1COc2ccccc2O1 (stereo not given)	0.1	.	58.3*	0.4	87.2*	.
CCCSC1=C(C#N)C(c2ccccc2OCC)CC(=O)N1 (stereo not given)	0.5	-15.4	22.7	0.8	47.4	-13.7
Cc1ccc(Nc2nc(-c3ccc(S(=O)(=O)N4CCOCC4)cc3)cs2)cc1	.	-11.6	.	.	.	-11.1
Cc1sc2ncn(C(C)C(=O)OC3CCCCC3)c(=O)c2c1C (stereo not given)	0.7	-11.5	24.9	0.8	31.8	-9.7
CN(C)S(=O)(=O)c1cccc(COC(=O)C2=COCCO2)c1	0.5	-16.0	38.4	0.6	46.5	0.8
Cn1c(=O)n(C)c2cc(S(=O)(=O)NCCO)ccc21	1.2	15.8	-43.4	1.4	-20.7	-3.1
CC1(C)Cc2c(C#N)c(N3CCN(C(=O)c4ccccc4)CC3)nc(Cc3ccccc3)c2CO1	0.5	-8.2	98.5*	0	47.5	-4.6
O=C(NC1CCCC1)C(NS(=O)(=O)c1cccc2nsnc12)c1ccccc1 (stereo not given)	0.9	-7.8	50.5*	0.5	6.4	0.2
